Assay results taken from PubChem BioAssay (NCATS).
Results filed as inconclusive are left out. Active and inactive are the calls of the source. Calls come from the whole dose curve; as a rule, active = well fitted activation curve with a large enough effect; inconclusive = small, poorly fitted or top-dose-only effect; inactive = flat fitted curve, though single readings scatter.

Assay: Primary redox qHTS assay for identification of artifact compounds. (AID 1845223)
Details: Amplex Red/HRP redox cycling with DTT, fluorescence; series mostly up to 53.8 µM; redox activity (% of DA3003): at the top concentration
Description: PI: Alexander Tropsha Ph.D.
UNC Eshelman School of Pharmacy
University of North Carolina, Chapel Hill, North Carolina
Hits from high-throughput screening (HTS) of chemical libraries are often false positives due to their interference with the assay detection technology. In response to this problem, we generated the largest publicly available library of chemical liabilities and developed a free webtool to predict HTS artifacts, both of which are described herein. More specifically, we generated, curated, and integrated HTS datasets for thiol reactivity, redox activity, and luciferase (firefly and nano) activity. Using these curated datasets, we developed and validated several Quantitative Structure-Interference Relationship (QSIR) models to predict nuisance behavior. […] These models were employed for virtual profiling of the National Center for Advancing Translational Science's (NCATS) in-house library, and 256 compounds for each assay were selected for the experimental validation of nuisance behavior. The BA for these external predictions ranged from 58 to 78% for compounds within the applicability domains of the models. […] The models developed in this study, along with aggregation models previously developed by our group (SCAM Detective) were implemented in "Liability Predictor," an online tool which may be used as part of chemical library design or for triaging HTS hits. Both the models and the curated datasets are publicly available at https://liability.mml.unc.edu/.
SEQUENCE No. (e.g., 1, 2, 3, etc.); […] (e.g., Cells, Incubation, Reagent, etc.); VALUE; DESCRIPTION.
1; Reagent; 3 uL; Amplex Red and HRP mixture.
2; Compounds and control; 16 nL; Kalypsis pin tool (Wako USA) equipped with a 1536-well pin head. […]
6; Detection; Fluorescence, ViewLux microplate reader, 525 nm excitation, 598 nm emission.
NOTES (numbers refer to Sequence numbers above)
1. 3 uL of a mixture containing Amplex Red (25 uM final concentration) and horseradish peroxidase (HRP; 250 mU/mL final concentration) in assay buffer (HBSS) was dispensed into all wells of a 1536-well assay plate (solid-bottom black plate; Greiner Bio One, Monroe, NC).
2. A Wako Pin-tool (Wako Automation, Richmond, VA) was used to transfer 16 nL of compounds (consisting of 7-plates in qHTS format, final concentration range 18.3 nM to 114 uM) or control DA3003 (final concentration range 1.22 nM to 40 uM).
3. 15 min. incubation at room temperature protected from light.
4. 1 uL of DTT (prepared fresh; final concentration 250 uM) was dispensed for a final assay volume of 4 uL.
5. Plates were centrifuged (121xg, 15 seconds) and incubated for 30 minutes at room temperature protected from light.
6. Samples were read for fluorescence (Ex/Em = 525(20)/598(25) nm) on a ViewLux CCD imager (PerkinElmer). Data were normalized to DMSO (0% activity) and DA3003 (10 uM final concentration; 100% activity) and the resulting percent inhibition data were fitted to a 4-parameter Hill equation using NCATS in-house software.

Row | SMILES | redox activity (% of DA3003)
1 | COc1cc(N2CCN(C)CC2)ccc1Nc1nccc(-c2cn(C)c3cnccc23)n1 | -4.19% (inactive)
2 | Cc1[nH]c(/C=C2\C(=O)Nc3ccc(F)cc32)c(C)c1C(=O)NC[C@H](O)CN1CCOCC1 | 13.7% (inactive)
3 | COc1c(N2CC3CCCNC3C2)c(F)cc2c(=O)c(C(=O)O)cn(C3CC3)c12 (stereo not given) | -0.802% (inactive)
4 | CN(C)CC(=O)Nc1ccc2[nH]c(=O)c3ccccc3c2c1 | -4.42% (inactive)
5 | COc1cc(O)ccc1OCCNCC(O)COc1cccc2[nH]c3ccccc3c12 (stereo not given) | 1.98% (inactive)
6 | Cc1ccccc1C(=O)Nc1ccc(C(=O)N2CCC[C@@H](O)c3cc(Cl)ccc32)c(C)c1 | 4.19% (inactive)
7 | CNCc1ccc(C)c(NC(=O)c2ccc(Nc3nc(-c4ccccc4)c4ccccc4n3)cc2)c1 | -0.554% (inactive)
8 | COc1cccc(NC[C@@H](O)Cn2c3ccc(Br)cc3c3cc(Br)ccc32)c1 | -1.84% (inactive)
9 | OC(CNCCc1c[nH]c2ccccc12)Cn1c2ccccc2c2ccccc21 (stereo not given) | -4.95% (inactive)
10 | Nc1ncnc2c1ncn2[C@@H]1O[C@H](CO)C[C@H]1O | -0.604% (inactive)
11 | Cc1cc(C)c(-c2csc(NC(=O)c3ccccc3)n2)c(C)c1 | -5.04% (inactive)
12 | CC(=O)c1c(OCCN2CCCCC2)c(OCCC(C)c2ccc(F)cc2)c2oc(C)nc2c1C (stereo not given) | 10.4% (inactive)
13 | O=[N+]([O-])c1ccc(-[n+]2nc(-c3ccccc3)nn2-c2ccc(I)cc2)cc1 | -6.15% (inactive)
14 | COc1cc(O)c(C(=O)CCc2ccc(O)cc2)c(O[C@@H]2O[C@H](CO)[C@@H](O)[C@H](O)[C@H]2O)c1 | -5.91% [at 25.6 µM] (inactive)
15 | COc1cc2ncnc(Nc3ccc(Oc4ccccc4)cc3)c2cc1OC | -3.02% (inactive)
16 | NC(=Nc1ccc(CCNCc2cccc(Cl)c2)cc1)c1cccs1 | -4.7% (inactive)
17 | CCS(=O)(=O)N(Cc1cccnc1)c1cccc(-c2ccc(C#N)cc2)c1 | 9.36% (inactive)
18 | O=C(Nc1ncc(SCCN2CCCC2)s1)C1(c2ccc(S(=O)(=O)C3CC3)cc2)CC1C1CCCCC1 (stereo not given) | 9.56% (inactive)
19 | COc1ccc(C2(CNC(=O)[C@](C)(Cc3c[nH]c4ccccc34)NC(=O)Nc3ccc([N+](=O)[O-])cc3)CCCCC2)nc1 | -4.82% (inactive)
20 | CN(C)CCCNc1nc(CN2CCN(C(c3ccc(Cl)cc3)c3ccc(Cl)cc3)CC2)nc2ccccc12 | 6.4% (inactive)

Row | SMILES | redox activity (% of DA3003)
21 | Cc1ccc2c(Nc3ccc(Cl)cc3)nccc2c1Nc1ncccc1-c1ncnc2nc[nH]c12 | -9.7% (inactive)
22 | C=C1C(=O)O[C@H]2[C@H]1[C@@H](OC(=O)/C(C)=C\C)C[C@]1(C)O[C@@H]1[C@H]1O[C@H]1C(=C)[C@H]2O | 6.07% (inactive)
23 | C/C=C/C[C@@H](C)[C@@H](O)[C@H]1C(=O)N[C@@H](CC)C(=O)N(C)CC(=O)N(C)[C@@H](CC(C)C)C(=O)N[C@@H](C(C)C)C(=O)N(C)[C@@H](CC(C)C)C(=O)N[C@@H](C)C(=O)N[C@H](C)C(=O)N(C)[C@@H](CC(C)C)C(=O)N(C)[C@@H](CC(C)C)C(=O)N(C)[C@H](C(C)C)C(=O)N1C | 7.35% [at 25.6 µM] (inactive)
24 | CCCCc1nc(C)c(CC(=S)N(C)C)c(=O)n1Cc1ccc(-c2ccccc2-c2nn[nH]n2)cc1 | 6.11% (inactive)
25 | CN1CCN(C(=O)c2ccc(Nc3nccc(-c4cccs4)n3)cc2Cl)CC1 | 14.6% (inactive)
26 | COc1cccc(CNC(=O)Nc2nc(-c3ccncc3)cs2)c1 | -1.78% (inactive)
27 | CCCCc1nc(Cl)c(CO)n1Cc1ccc(-c2ccccc2-c2nnn[nH]2)cc1 | -0.499% (inactive)
28 | CC1CCN(c2cc(NC(=O)c3ccccc3)ncn2)CC1 | -0.536% (inactive)
29 | CCOC(=O)CCC(=O)O[C@H]1[C@H](O[C@@H]2[C@@H](C)[C@H](O[C@H]3C[C@@](C)(OC)[C@@H](O)[C@H](C)O3)[C@@H](C)C(=O)O[C@H](CC)[C@@](C)(O)[C@H](O)[C@@H](C)C(=O)[C@H](C)CC2(C)O)O[C@H](C)C[C@@H]1N(C)C (stereo not given in full) | 14.3% (inactive)
30 | CCCCOc1ccc(-c2cncc(C(=O)NCc3cccnc3N3CCOCC3)c2)cc1Cl | -5.18% (inactive)
31 | N#Cc1ccc(-c2ccc(NC(=O)Nc3ccc(-c4ccnc5nc[nH]c45)cc3)cc2)cc1 | -1.83% (inactive)
32 | CC[C@H](C)[C@H]1O[C@]2(CC[C@@H]1C)C[C@@H]1C[C@@H](C/C=C(\C)[C@@H](O[C@H]3C[C@H](OC)[C@@H](O[C@H]4C[C@H](OC)[C@@H](O)[C@H](C)O4)[C@H](C)O3)[C@@H](C)/C=C/C=C3\CO[C@@H]4[C@H](O)C(C)=C[C@@H](C(=O)O1)[C@]34O)O2 | 10% (inactive)
33 | CC1=CC(=O)[C@@]2(C(C)C)C[C@@H]12 | 16% (inactive)
34 | CC(C)c1ccc(NC(=O)C(c2ccccc2)N(C)C(=O)Cc2c[nH]c3ccccc23)cc1 (stereo not given) | -1.21% (inactive)
35 | C=C1[C@@H](C)[C@H]2[C@H](Cc3c[nH]c4ccccc34)NC(=O)[C@]23C(=O)/C=C/C(=O)[C@H](O)/C(C)=C\[C@@H](C)C/C=C/[C@H]3[C@@H]1O | 10.8% [at 25.6 µM] (inactive)
36 | Clc1ccccc1CNCC1CCC(CNCc2ccccc2Cl)CC1 (stereo not given) | 8.78% (inactive)
37 | CCCCn1ccc(N2CCC(c3ccccc3)CC2)c(Cl)c1=O | 6.45% (inactive)
38 | C=C1CC[C@@H]2[C@](C)(CO)[C@H](O)CC[C@@]2(C)[C@@H]1C/C=C1/C(=O)OC[C@@H]1O | -7.01% (inactive)
39 | COc1cc2ncnc(Oc3cccc(NC(=O)Nc4cc(C(C)(C)C(F)(F)F)on4)c3)c2cc1OC | -10.4% (inactive)
40 | Cc1ccc(C(=O)N2CCN(c3ccc([N+](=O)[O-])cc3)CC2)cc1Cl | -3.04% (inactive)
